Each structure is given as a SMILES string. In all, about 52,000 compounds went through this assay and about 4,300 (8.3%) were called active. The full list was thinned out, with actives kept by preference. Values without a mark were called inactive. Cut-off read from the data, not from the text of the source: active = survival mostly below about 52% (no sharp cut-off); inactive = mostly above about 56%.

In the experiment the test system is DeltatarO mutant. In words: growth inhibition of S. aureus wild type versus tarO mutant, primary screen, teichoic acid synthesis inhibitors, RN4220, OD600 (AID 463173). The note with it: OD600, 18 h, stronger effect = lower value, screened at 18.75 µg/mL (by protocol).
As to `Cc1cc(C)c2c(=O)c3c(oc2c1)C(=O)N(CCCOC(C)C)C3c1ccccc1F` (stereo unspecified), the survival is 67%.

Turning to `CCn1c(C)c(C2N3CC4(C)CN2CC(C)(C3)C4=O)c2ccccc21` (stereo unspecified), the survival is 92%.

`COc1cccc(-c2nc(S(=O)(=O)c3ccc(C)cc3)c(N3CCCCCC3)o2)c1`: the survival was 55%.

In the case of `Cc1ccccc1C(=O)Nc1ccc(OCc2cc(=O)n3ccccc3n2)cc1`, the survival is 54%.

As for `COc1cc(NC(=O)NCCn2nnc3cc(S(=O)(=O)N(C)C)ccc32)cc(OC)c1OC`, the survival was 84%.

Regarding `COc1ccccc1NC(=O)C1=C(C)Nc2nc3ccccc3n2C1c1cccc(OC)c1OC` (stereo unspecified), the survival is 70%.

As to `COc1ccc(NC(=O)NC(C)c2c(-n3cccc3)sc(C)c2C)cc1OC` (stereo unspecified), the survival is 58%.

Regarding `COc1ccc(NC(=O)c2ccco2)cc1NC(=O)COc1cc(C)cc(C)c1`, the survival was 121%.

Turning to `Cc1cc(C)cc(Oc2nc3c(c(=O)n(C)c(=O)n3C)n2Cc2ccc(F)cc2)c1`, the survival is 76%.

Consider `CCOC(=O)c1cnc2ccc(C(=O)OC)cc2c1Nc1ccc(OCc2ccccc2Cl)cc1`, for which the survival was 151%.

Regarding `CCC(Cn1nnc2ccccc2c1=O)NC(=O)Nc1cccc(Cl)c1` (stereo unspecified), the survival is 39% (active).

For `O=C(c1nc(-c2ccc(Cl)cc2)n2c1CCCCC2)N1CCN(c2ccccc2)CC1`, the survival is 88%.

In the case of `COc1ccc(Nc2cc(C(=O)NCCCN(C)C3CCCCC3)c3ccccc3n2)cc1`, the survival is 97%.

As to `CCC(=O)N1CCc2cc(Br)cc(S(=O)(=O)CCC(=O)NCCc3ccc(Cl)cc3)c21`, the survival is 70%.

Take `COc1cccc(C(=O)Oc2c(Sc3ccc(C)cc3)c(C)nn2C(C)(C)C)c1OC`: the survival is 21% (active).

As to `Cc1ccc2nc(N3CCN(C(=O)C4COc5ccccc5O4)CC3)sc2c1` (stereo unspecified), the survival is 89%.

Take `Cc1cccc(-c2noc(-c3ccc(N4CCN(C)CC4)c([N+](=O)[O-])c3)n2)c1`: the survival is 22% (active).

As for `Cc1ccc(CSc2nc(-c3ccc(C(C)(C)C)cc3)nc3cc(=O)[nH]n23)cc1`, the survival was 89%.

In the case of `Cc1cc(C)c2oc(-c3cccc(NC(=O)c4cccc(F)c4)c3C)nc2c1`, the survival was 72%.

On to `COc1cccc(NC(=O)/C(C#N)=C\c2cn(Cc3ccc(Cl)cc3)c3ccccc23)c1`, for which the survival was 77%.

With `COc1ccc(C(=O)NCCn2cc(SCC(=O)Nc3cccc(C)c3)c3ccccc32)cc1`, the survival was 60%.

Regarding `CCn1cc(C(=O)N2CCN(c3ccccc3F)CC2)c(=O)c2cc(S(=O)(=O)N(C)C)ccc21`, the survival was 122%.

For the molecule `CCOc1ccc(NS(=O)(=O)c2ccc(C(=O)N(C)C)s2)cc1`, the survival is 76%.

Turning to `Cc1ccc(CNS(=O)(=O)c2ccc(F)c(C(=O)Nc3ccc(C)c(F)c3)c2)cc1`, the survival is 46% (active).

`COC(=O)c1ccc(NC(=O)CSc2nc3cc4ccccc4cc3[nH]2)cc1`: the survival is 65%.

Consider `COc1ccc(-c2noc(-c3ccc(NC4CCCC4)c([N+](=O)[O-])c3)n2)cc1`, for which the survival is 108%.

On to `CC1=C(C(=O)OCC2CCCO2)C(c2ccccc2)NC(=O)N1` (stereo unspecified), for which the survival is 102%.

For the molecule `Cc1ccc(-c2nc3ccccn3c2Nc2ccc3c(c2)OCCO3)o1`, the survival was 45%.

For the molecule `O=C(CCC(=O)N1CC2CCCN2c2ccccc21)NCc1ccc(F)cc1` (stereo unspecified), the survival was 0% (active).

Turning to `COc1ccc(OCc2nnc(SCC(=O)N(C3CCCCC3)C3CCCCC3)o2)cc1`, the survival is 72%.

`CCn1c(O)c(/C=C/c2nc3ccccc3n2CC)sc1=S`: the survival is 78%.

Regarding `O=C(NCc1ccc(Cl)cc1)c1ccc2c(c1)NC(=O)C(CS(=O)(=O)Cc1ccccc1Cl)N2` (stereo unspecified), the survival was 94%.

Take `CC(C)(C)OC(=O)N1CCC(c2c(C(=O)N3CCN(c4ncccn4)CC3)cnn2-c2ccccc2)CC1`: the survival is 94%.

As to `CCOc1ccc(NCc2cccn2-c2nnc(N3CCC(C(=O)NC(C)c4ccccc4)CC3)s2)cc1` (stereo unspecified), the survival was 74%.

Consider `COCCn1c(SCC(=O)c2c[nH]c3ccccc23)nc2cc(C(=O)NCC(C)C)ccc2c1=O`, for which the survival was 100%.

For the molecule `CCOCCc1nn2c(=O)cc(COC(=O)c3ccccc3NC(=O)CC(C)C)nc2s1`, the survival was 89%.

Consider `CCOC(=O)c1ccc(NC(=O)C2=C(C)C(=O)OC23CCCCCC3)cc1`, for which the survival is 81%.

For `COc1ccc(CCNC(=O)c2ccc3c(c2)N(Cc2ccc(F)cc2)C(=O)CS3)cc1OC`, the survival was 117%.

On to `CCCCCOc1ccc(NC(=O)Cc2csc(C)n2)cc1`, for which the survival was 44%.

On to `O=C(CN1C(=O)CCSc2ccccc21)Nc1ccc(C(F)(F)F)cc1`, for which the survival is 111%.

With `COCCCN(Cc1ccco1)C(=O)c1cc2c(s1)-c1ccccc1OC2`, the survival is -3% (active).

Take `O=C(Cn1nc2c(cc1=O)CCCC2)Nc1ccc(F)cc1F`: the survival was 118%.

As to `O=C(NCc1cccc(F)c1)c1cccc(NC(=O)c2nsc3ccccc23)c1`, the survival was 85%.

For `COc1ccc(OCC2c3cc(OC)c(OC)cc3CCN2C(=O)c2c(F)cccc2F)cc1` (stereo unspecified), the survival was 112%.

As to `CC(C)(C)C1CCc2nc(NC(=O)c3cccc(Cl)c3)sc2C1` (stereo unspecified), the survival was 3% (active).

On to `CCOC(=O)c1c(NC(C)=O)c2c3c(sc2n1Cc1cc(C)ccc1C)CCCC3`, for which the survival was 98%.

Turning to `O=C(Nc1nnc(S(=O)(=O)N2CCc3ccccc32)s1)c1ccccc1Cl`, the survival is 20% (active).

Regarding `CCOC(=O)c1noc2ncnc(N3CCN(c4ccccc4OC)CC3)c12`, the survival was 77%.

For the molecule `O=C(CSc1oc(-c2ccc(F)cc2)nc1S(=O)(=O)c1ccccc1)NC1CCCCC1`, the survival was 61%.

As to `COc1cccc(CSc2nc(-c3ccccc3OC)nc3c2Cc2c(CO)cnc(C)c2O3)c1`, the survival is 57%.

`Cc1cccc(NS(=O)(=O)c2ccc3c(c2)CCN3C(=O)C2CCC2)c1`: the survival was 69%.

As to `Cc1cccc(N(CC(=O)NCCSCc2ccccc2)S(=O)(=O)c2ccccc2)c1C`, the survival was 57%.

As to `O=C(Cn1ncc2c3ccccc3n(Cc3ccccc3F)c2c1=O)NCc1ccccc1Cl`, the survival was 78%.

On to `Cc1nnc(N2CCC(C(=O)N3CCCCC3)CC2)c2nn(-c3ccc(Cl)cc3)c(C)c12`, for which the survival was 95%.

In the case of `COc1cc(C(=O)NCc2nc(-c3ccc(Cl)cc3)no2)cc(OC)c1OC`, the survival is 59%.

Turning to `CCc1cccc(C)c1Nc1c(-c2ccc(SC)cc2)nc2sccn12`, the survival was 50%.

Turning to `Cc1ccc(/C=C/c2onc(C)c2S(=O)(=O)N2CCC(C(=O)N3CCN(c4cccc(C)c4)C(C)C3)CC2)cc1` (stereo unspecified), the survival is 67%.

As to `CCCN(CCC)CCCNC(=O)Cn1ncc2c3ccccc3n(Cc3ccc(F)cc3)c2c1=O`, the survival is 91%.

On to `Cc1oc2ncn(CC(C)C)c(=O)c2c1C(=O)NCCCN1CCCCC1C` (stereo unspecified), for which the survival is 87%.

Turning to `COc1ccc(NC(=O)C2CCN(S(=O)(=O)c3ccc4c(c3)CCCC(=O)N4)CC2)cc1Cl`, the survival was 78%.

Turning to `Cc1ccccc1CS(=O)(=O)Cc1ccc(C(=O)NCCc2ccc(Cl)cc2)o1`, the survival is 76%.

As for `Cc1nc(N2CCCC2)ncc1C(=O)Nc1ccc(F)cc1F`, the survival was 90%.

On to `CC(C)(C)c1ccccc1NC(=O)CSc1nc(-c2cccs2)cc(C(F)(F)F)n1`, for which the survival was 23% (active).

As to `CCOc1ccc(NC(=O)Cn2cc(C(=O)c3ccc(C)cc3)c(=O)c3cc4c(cc32)OCO4)cc1`, the survival was 70%.

For `CCCOc1ccccc1C1Oc2nc(SC)nnc2-c2ccccc2N1C(C)=O` (stereo unspecified), the survival is 82%.

`Cc1ccc(CCNC(=O)c2ccc3c(c2)N(Cc2cccc(C)c2)C(=O)c2ccccc2S3(=O)=O)cc1`: the survival was 72%.

As to `COc1ccc(NC(=O)CSc2nc3ccccc3nc2N2CCC(C)CC2)cc1`, the survival was 45%.

For `CCOC(=O)c1c(-c2ccc(C)cc2)csc1NC(=O)c1cc(-c2ccc(C)c(F)c2)on1`, the survival was 55%.

As for `COc1ccc(N2CCN(S(=O)(=O)c3ccc(CC(C)C)cc3)CC2)cc1`, the survival is 56% (active).

For the molecule `CCc1cccc(-n2nnc(-c3nsc(NC(=O)c4ccc(C)cc4)n3)c2C)c1`, the survival was 54%.

For `CCCSc1ncc(Cl)c(C(=O)Nc2nc3ccc(OCC)cc3s2)n1`, the survival was 63%.

Regarding `COCCCNC(=O)c1cc(-c2cccnc2)nc2ccc(S(=O)(=O)N3CCC(C)CC3)cc12`, the survival is 113%.

Consider `O=c1c(NCc2ccccc2Cl)nccn1-c1ccccc1`, for which the survival was 17% (active).

Take `COc1cccc(CN2C(=O)C3(SCC(=O)N3c3ccc(C(C)C)cc3)c3ccccc32)c1` (stereo unspecified): the survival is 55%.

For the molecule `Cc1ccc(OCCn2cc(C(=O)c3ccco3)c3ccccc32)cc1C`, the survival was 27% (active).

Turning to `Cc1nc(N2CCCC2)c2c(C(=O)Nc3cccc(Cl)c3)c(C)oc2n1`, the survival is 20% (active).

In the case of `COCCCNc1nc2cc(OC)c(OC)cc2c2nc(-c3ccccc3)nn12`, the survival is 47% (active).

Take `Clc1ccc(CCNC(c2ccc(Cl)cc2)c2nnc(-c3ccccc3)o2)cc1` (stereo unspecified): the survival was 98%.

Take `CC(NC1=NCCN1)C(=O)O` (stereo unspecified): the survival was 97%.

On to `CNCC(=O)NC(c1ccccc1)c1ccccc1`, for which the survival was 97%.

For `COc1cccc(CN(C(=O)c2oc3ccc(Br)cc3c2C)C2CCS(=O)(=O)C2)c1` (stereo unspecified), the survival was 40% (active).

As for `Cc1ccc(S(=O)(=O)Nc2nnc(CC(C)(C)C)s2)cc1`, the survival is 87%.

For `Cc1ccc(Cl)cc1N1CCN(C(=O)c2cc(S(=O)(=O)N3CCCC3)c[nH]2)CC1`, the survival is 88%.

`Cc1ccccc1OCC(=O)Nc1ccc2nc(SCc3ccccc3)sc2c1`: the survival is 88%.

Turning to `O=C(c1cn(CCOc2ccccc2F)c2ccccc12)C1CCCCC1`, the survival is -2% (active).

As to `COc1ccc(-c2csc3nc(-c4ccc(C)cc4)oc(=O)c23)cc1OC`, the survival was 63%.

For `CCOc1ccc(/C=C/C(=O)NCc2ccco2)cc1OC`, the survival was 83%.

With `O=C(c1ccccc1)n1nnc2ccccc21`, the survival was 106%.

With `Cc1ccc(S(=O)(=O)N2CCCC2C(N)=O)cc1` (stereo unspecified), the survival is 59%.

On to `Cc1cc2oc(C(=O)Nc3cccc(-c4nc5ccccc5o4)c3)c(C)c2cc1Cl`, for which the survival was 80%.

As to `COC(=O)c1cc(-c2ccc(Cl)cc2)c2c(=O)[nH]c(=O)n(C)c2n1`, the survival is 92%.

For the origin of these results see PubChem BioAssay AID463173 (ICCB-Longwood Screening Facility, Harvard Medical School, 2010).
